Reference: PubChem BioAssay (EPA / NIEHS)
“And” between values parts separate entries of the source, which are not always exact repeats. Equal entries are not always repeated. Inconclusive results are not listed. Some structures have more than one record in an assay (separate samples or runs), and their calls can disagree. The source made the active and inactive calls. Rule for the calls, unless noted: active = hit-call score of the fitted dose curve at least 0.9, where 1 is the maximum; inconclusive = response in the unintended direction; inactive = score below 0.9.

Columns and labels:
[1] = read-out: Thyroid Hormone Responsive (THRSP), THRSP (gene 7069); experiment: LTEA_HepaRG_THRSP: Life Technologies and Expression Analysis (LTEA) Assay for Thyroid Hormone Responsive (THRSP) using HepaRG (AID 2283536; active = hit-call score of the fitted dose curve at least 0.9, where 1 is the maximum; inactive = score below 0.9); conditions: mRNA level, 48 h; actives raise or lower the signal
Summary of the method: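 Differentiated human HepaRG cells were exposed in duplicate for 48 h in serum-free induction medium to eight concentrations (top 100 uM, half-log steps, 0.5% DMSO). Expression was quantified by TaqMan qRT-PCR, normalized to ACTB, GAPDH and POLR2A, with bidirectional fitting against DMSO.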

[2] = read-out: Cellular tumor antigen p53 (Homo sapiens) (UniProt P04637); experiment: LTEA_HepaRG_TP53: Life Technologies and Expression Analysis (LTEA) Assay for Tumor Protein P53 (TP53) using HepaRG (AID 2283537; active = hit-call score of the fitted dose curve at least 0.9, where 1 is the maximum; inactive = score below 0.9); conditions: mRNA level, 48 h; actives raise or lower the signal
Summary of the method: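 Differentiated HepaRG cells in serum-free induction medium exposed 48 h in duplicate to 8 half-log concentrations, top 100 uM, 0.5% DMSO. TP53 mRNA by TaqMan qRT-PCR (Fluidigm), normalized to ACTB, GAPDH, POLR2A; fitted bidirectionally versus DMSO.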

[3] = read-out: UDP glucuronosyltransferase (UGT1A1), UGT1A1 (gene 54658); experiment: LTEA_HepaRG_UGT1A1: Life Technologies and Expression Analysis (LTEA) Assay for UDP glucuronosyltransferase (UGT1A1) using HepaRG (AID 2283538; active = hit-call score of the fitted dose curve at least 0.9, where 1 is the maximum; inactive = score below 0.9); conditions: mRNA level, 48 h; actives raise or lower the signal
Summary of the method: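 Human liver HepaRG cultures receive test chemical for 48 h, up to 100 uM in 0.5% DMSO, with phenobarbital induction controls. UGT1A1 mRNA is measured by qRT-PCR and normalized to ACTB, GAPDH and POLR2A.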

[4] = read-out: X-box binding protein 1 (XBP1), XBP1 (gene 7494); experiment: LTEA_HepaRG_XBP1: Life Technologies and Expression Analysis (LTEA) Assay for X-box binding protein 1 (XBP1) using HepaRG (AID 2283540; active = hit-call score of the fitted dose curve at least 0.9, where 1 is the maximum; inactive = score below 0.9); conditions: mRNA level, 48 h; actives raise or lower the signal
Summary of the method: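 XBP1 transcript by qRT-PCR (housekeeping-normalized: ACTB, GAPDH, POLR2A) after 48 h chemical treatment of HepaRG cells, 8-point half-log series topping at 100 uM, vehicle 0.5% DMSO. Gain and loss of signal fitted relative to DMSO.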

[5] = LTEA_HepaRG_LDH_cytotoxicity: Cytotoxicity Assessment in the Life Technologies and Expression Analysis (LTEA) Assay (AID 2283563)
Summary of the method: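 LDH release into culture medium read after 48 h chemical treatment of HepaRG cells. Duplicate wells, eight-point half-log series topping at 100 uM, 0.5% DMSO vehicle and baseline.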

[6] = ATG_XTT_Cytotoxicity: Cytotoxicity Assessment in the Attagene TRANS-FACTORIAL HepG2 Assay (AID 2283584)
Summary of the method: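 Viability endpoint from XTT after 24 h chemical exposure of reporter-transfected human HepG2 liver cells; signal loss fitted relative to DMSO negative control.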

[7] = target: Cellular tumor antigen p53 (Homo sapiens) (UniProt P04637); experiment: TOX21_p53_BLA_p2_ratio: Tox21 HCT-116 p53 Agonism Beta-lactamase Assay, Ratio, Phase 2 (AID 2283592)
Summary of the method: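 Gain-of-signal p53 agonism was scored from the beta-lactamase FRET ratio (460/530 nm, 405 nm excitation) in HCT116 cells treated 16 h at 37C, 5% CO2, with DMSO serving as negative control and baseline.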

[8] = TOX21_p53_BLA_p3_viability: Viability Assessment in the Tox21 HCT-116 p53 Agonism Beta-lactamase Assay, Phase 3 (AID 2283593);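 note: cells exposed to compound for 16 h before reading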
Summary of the method: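 HCT-116 cells (4000/well) rested 5 h at 37C, then got DMSO compounds by pin tool (217-fold dilution) for 16 h at 37C, 5% CO2. After the bla read, CellTiter-Glo was added and luminescence read at 30 min, room temperature.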

[9] = target: Cellular tumor antigen p53 (Homo sapiens) (UniProt P04637); experiment: TOX21_p53_BLA_p3_ratio: Tox21 HCT-116 p53 Agonism Beta-lactamase Assay, Ratio, Phase 3 (AID 2283596)
Summary of the method: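 HCT116 p53-bla cells (4000/well) given compound in DMSO (217-fold dilution) after 5 h, incubated 16 h at 37C. CCF4-AM substrate 2 h at room temperature; 460/530 nm emission ratio, gain fitted against DMSO.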

[10] = TOX21_p53_BLA_p4_viability: Viability Assessment in the Tox21 HCT-116 p53 Agonism Beta-lactamase Assay, Phase 4 (AID 2283597);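 note: hits lower the luminescence signal meaning cytotoxicity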
Summary of the method: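 Following a 16 h exposure at 37C, the treated HCT116 wells were first read for the FRET ratio. They were then lysed with CellTiter-Glo, and ATP luminescence was recorded after 30 min at room temperature.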

[11] = target: Cellular tumor antigen p53 (Homo sapiens) (UniProt P04637); experiment: TOX21_p53_BLA_p5_ratio: Tox21 HCT-116 p53 Agonism Beta-lactamase Assay, Ratio, Phase 5 (AID 2283599)
Summary of the method: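 HCT-116 cells carrying a p53-inducible beta-lactamase reporter were seeded at 4000 cells/well and dosed after 5 h with compound in DMSO (217-fold dilution). After 16 h at 37C, CCF4-AM substrate was added for 2 h, and the 460/530 nm emission ratio was scored as gain-of-signal versus DMSO.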

[12] = TOX21_p53_BLA_p5_viability: Viability Assessment in the Tox21 HCT-116 p53 Agonism Beta-lactamase Assay, Phase 5 (AID 2283600)
Summary of the method: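 After the 460/530 nm beta-lactamase measurement, the wells received an ATP-detection luciferase reagent; signal was read 30 min later at RT. Compound treatment lasted 16 h on cells pre-incubated 5 h post-seeding.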

[13] = target: Cellular tumor antigen p53 (Homo sapiens) (UniProt P04637); experiment: TOX21_p53_BLA_p4_ratio: Tox21 HCT-116 p53 Agonism Beta-lactamase Assay, Ratio, Phase 4 (AID 2283601)
Summary of the method: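 HCT116 cells carrying an inducible beta-lactamase reporter were plated at 4000 cells/well, rested 5 h, then exposed to compounds in DMSO (217-fold dilution) for 16 h at 37C. CCF4-AM substrate was loaded 2 h at room temperature; 460/530 nm emission ratio scored gain-of-signal versus DMSO.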

[14] = Tanguay_ZF_120hpf_MORT_legacy: (Legacy) Oregon State University Tanguay Lab 120 Hour Post-fertilization zebrafish Assay for Mortality (AID 2283633)
Summary of the method: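 Static waterborne exposure from 6 to 120 hpf at 28C of single dechorionated wild-type (5D) embryos per well, 0.64% DMSO final. Death recorded present/absent by brightfield at 24 and 120 hpf.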

[15] = Tanguay_ZF_120hpf_YSE_legacy: (Legacy) Oregon State University Tanguay Lab 120 Hour Post-fertilization zebrafish Assay for Yolk Sac Edema (AID 2283634)
Summary of the method: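 Presence or absence of yolk sac edema was recorded at 120 hpf in surviving larvae. These were wild-type Tropical 5D embryos, chorion removed at 4 hpf, held in static exposure at 28C from 6 hpf with 0.64% DMSO vehicle.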

[16] = Tanguay_ZF_120hpf_AXIS_legacy: (Legacy) Oregon State University Tanguay Lab 120 Hour Post-fertilization zebrafish Assay for Body Axis Malformation (AID 2283635)
Summary of the method: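 Binary scoring of axis defects at 120 hpf under brightfield, fitted positive versus DMSO. Tropical 5D embryos, chorion removed by pronase at 4 hpf, were singly exposed in sealed, dark plates at 28C from 6 hpf; DMSO 0.64% final.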

[17] = Tanguay_ZF_120hpf_EYE_legacy: (Legacy) Oregon State University Tanguay Lab 120 Hour Post-fertilization zebrafish Assay for Eye Malformation (AID 2283636);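 note: binary presence or absence of eye malformation scored by brightfield in 120 hpf larvae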
Summary of the method: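 Dechorionated wild-type Tropical 5D zebrafish embryos were exposed statically from 6 hpf, one per well, to 120 hpf at 28C in sealed, foil-covered plates with 0.64% DMSO. Eye malformation was scored present/absent by brightfield microscopy against DMSO controls.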

[18] = Tanguay_ZF_120hpf_SNOU_legacy: (Legacy) Oregon State University Tanguay Lab 120 Hour Post-fertilization zebrafish Assay for Snout Malformation (AID 2283637)
Summary of the method: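 Tropical 5D wild-type zebrafish embryos, dechorionated with pronase at 4 hpf, were exposed singly from 6 hpf to 120 hpf statically at 28C in 0.64% DMSO. Snout malformation was scored present/absent by brightfield microscopy, fitted against DMSO.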

[19] = TOX21_p53_BLA_p2_viability: Viability Assessment in the Tox21 HCT-116 p53 Agonism Beta-lactamase Assay, Phase 2 (AID 2283591);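 note: compound exposure lasted 16 h at 37 °C; actives lower the ATP signal meaning cytotoxicity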
Summary of the method: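 HCT-116 p53-bla cells (4000/well) rested 5 h at 37C, then received compounds in DMSO (217-fold dilution) for 16 h at 37C, 5% CO2. After the CCF4 read, CellTiter-Glo was added; ATP luminescence was read after 30 min at room temperature.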

Measured: AC50

Chain of Cellular tumor antigen p53 (Homo sapiens) (P04637 whole entry, looked up): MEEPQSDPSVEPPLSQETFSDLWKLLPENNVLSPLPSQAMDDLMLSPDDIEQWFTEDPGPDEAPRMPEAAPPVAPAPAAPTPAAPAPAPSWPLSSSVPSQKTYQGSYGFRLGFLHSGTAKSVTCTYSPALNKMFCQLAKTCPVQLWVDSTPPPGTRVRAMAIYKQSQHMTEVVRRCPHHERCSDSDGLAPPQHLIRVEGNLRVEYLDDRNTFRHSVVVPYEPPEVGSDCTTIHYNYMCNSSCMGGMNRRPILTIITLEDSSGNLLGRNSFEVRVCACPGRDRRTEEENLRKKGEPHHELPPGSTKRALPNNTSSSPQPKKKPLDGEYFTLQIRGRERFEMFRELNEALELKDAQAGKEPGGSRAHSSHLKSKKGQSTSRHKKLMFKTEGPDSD

COC(=O)CCC(=O)OC
not listed: [19]
inactive: all other assays above

CC1=C(C)S(=O)(=O)CCS1(=O)=O
active: [1] 80 µM | [2] 50 µM | [4] 91 µM
not listed: [8] | [12] | [18]
inactive: all other assays above

OCC(CO)n1cnc(-c2ccc(F)cc2)c1-c1ccnc(Oc2ccccc2)n1
active: [3] 24.9 µM
not listed: [6] | [9] | [13] | [17]
inactive: all other assays above

CCCCc1nc2cccnc2n1Cc1ccc(-c2ccccc2-c2nnn[nH]2)cc1
active: [1] 35.5 µM | [3] 18.8 µM
not listed: [8] | [10] | [12] | [18]
inactive: all other assays above

NC(=Nc1ccccc1)Nc1ccccc1
active: [1] 12.8 µM
not listed: [5] | [6] | [9] | [18]
inactive: all other assays above

Oc1ccccc1O
inactive: [1] | [2] | [3] | [4] | [5] | [19] | [7] | [8] | [9] | [11] | [12] | [13] | [14] | [15] | [16] | [17]
active: [8] 74.5 µM | [10] 70.9 µM and 46.5 µM | [13] 73.5 µM

O=[Si]=O
not listed: [7] | [9] | [11] | [12] | [18] | [19]
inactive: all other assays above
